Rows were chosen to be rich in hits. Some 18% of all compounds tested hit in one or more screens of this group.
DT40 TDP1 no CPT – qHTS for Inhibitors of human tyrosyl-DNA phosphodiesterase 1 (TDP1): qHTS in cells in absence of CPT. DT40 Tdp1-/- hTDP1 cells, no CPT, ATP luminescence, 48 h. Potency, µM (doses to about 46.2 µM), hits mostly inhibitors. 15% of 420,000 active; note: nearly all actives have a fitted effect of over 55% in size
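Growth kinetics read by CellTiter-Glo luminescence after ≥48 hr at 37 °C. Cells: DT40 Tdp1-/- stably carrying human TDP1, 400 per well, compound exposure in the absence of CPT (DMSO vehicle).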
VDR inh – blocks the human vitamin D receptor; P11473; 0.93% of 400,000 active; Potency, µM, hits mostly inhibitors; VDR-SRC2-3 peptide fluorescence polarization, 2 h
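Signal is fluorescence polarization, reporting how far test compounds block the interaction of VDR with the SRC2-3 coregulator peptide after a 2 h room-temperature incubation.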
TDP1 inh – blocks human tyrosyl-DNA phosphodiesterase 1; Potency, µM (titrated, usually from 130 µM), usual class: inhibitors; 0.28% of 350,000 active; Q9NUW8; recombinant TDP1, AlphaScreen DNA substrate cleavage; note: nearly all actives have a fitted effect of over 40% in size
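Enzyme-compound mixtures sat 15 min at room temperature, followed by a 5 min reaction with 15 nM final substrate and 10 min with AlphaScreen beads. Recombinant human Tdp1 was used at 1 nM final.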
KAT2A inh – GCN5L2 (KAT2A) acetyltransferase inhibition. Q92830. GCN5L2 HAT assay, ThioGlo1 CoA-SH fluorescence. Potency, µM (top dose mostly 58.9 µM), actives largely listed as inhibitors. 0.21% of 390,000 active. AID 504327
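qHTS, 1536-well. 20nM enzyme, pH 7.5 HEPES/EDTA/Tween-20 buffer; 15 min compound preinc., RT. Start: 75uM H3(1-25), 70uM AcCoA, 50uM ThioGlo1. Read Ex340/Em540 at t=0 (autofluorescence flag) and t=20 min.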
DT40 TDP1 CPT – DT40-hTDP1 cell growth loss with CPT; AID 686979; 12% of 420,000 active; chicken DT40 Tdp1-/-;hTDP1 cells + 20 nM CPT, ATP luminescence, 48 h; Potency, µM (series often up to 46.2 µM), hits mostly inhibitors; note: nearly all actives have a fitted effect of over 55% in size
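Chicken DT40 Tdp1-/- cells complemented with human TDP1, 400 cells/well, exposed to compounds plus 20 nM camptothecin for at least 48 h at 37 C; viability read as ATP content by CellTiter-Glo luminescence.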
PLK1 PBD inh – blocks phosphopeptide binding to human PLK1 polo-box domain. Plk1 PBD binding of FITC phosphopeptide, fluorescence polarization. P53350. AID 720504. 2.8% of 360,000 active. Potency, µM, hits mostly inhibitors; note: series mostly up to about 57 µM; nearly all actives have a fitted effect of over 65% in size
Target sequence (P53350 whole entry, looked up, the tested form may be a part): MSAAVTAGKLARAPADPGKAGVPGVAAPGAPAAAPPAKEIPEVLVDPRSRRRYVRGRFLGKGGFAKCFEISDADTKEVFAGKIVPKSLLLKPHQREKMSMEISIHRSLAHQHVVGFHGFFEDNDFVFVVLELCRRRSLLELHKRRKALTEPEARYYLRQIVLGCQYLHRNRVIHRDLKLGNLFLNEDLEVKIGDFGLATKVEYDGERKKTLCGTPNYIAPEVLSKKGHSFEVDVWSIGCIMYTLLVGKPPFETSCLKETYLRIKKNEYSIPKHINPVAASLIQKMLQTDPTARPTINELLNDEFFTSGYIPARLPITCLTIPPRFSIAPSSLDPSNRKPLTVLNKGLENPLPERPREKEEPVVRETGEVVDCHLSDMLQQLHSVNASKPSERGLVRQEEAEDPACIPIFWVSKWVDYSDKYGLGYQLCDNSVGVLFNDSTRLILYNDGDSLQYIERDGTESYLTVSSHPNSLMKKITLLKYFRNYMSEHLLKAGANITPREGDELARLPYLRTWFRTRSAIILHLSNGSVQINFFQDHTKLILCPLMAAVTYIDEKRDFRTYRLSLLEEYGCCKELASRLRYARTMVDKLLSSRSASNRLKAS
A number is an active result; - = inactive; ? = inconclusive; . = no result given; [ ] = another dose, or the depositor's remark. Calls come from the whole dose curve; as a rule, active = well fitted curve in the direction sought with a large enough effect; inconclusive = small, poorly fitted or top-dose-only effect, or another doubt; inactive = no such curve, though single readings can be large; an effect the other way counts as inactive or inconclusive.

SMILES	DT40 TDP1 no CPT	VDR inh	TDP1 inh	KAT2A inh	DT40 TDP1 CPT	PLK1 PBD inh
CSc1cccc(NC(=S)N(CCC(C)C)C(C)c2ccncc2)c1 (stereo not given)	-	-	-	-	?	-
O=C(c1cc(Cl)nc2ccccc12)N(Cc1nnc(-c2ccccc2Cl)o1)C1CC1	21µM	-	.	.	16µM	-
COc1ccc(NC(=O)CCN2C(=O)NC3(CCCC3)C2=O)cc1Cl	-	-	-	-	-	-
CCn1c(N2CCN(S(=O)(=O)c3ccccc3)CC2)nc2ccccc21	18µM	-	.	-	?	-
COc1ccc(S(=O)(=O)N2CCC3(CC2)OCCN3S(=O)(=O)c2cccs2)cc1OC	?	-	-[0.505 µM]	-	?	-
COc1cccc(C(C2C(=O)CC(C)(C)CC2=O)C2C(=O)CC(C)(C)CC2=O)c1	-	?	.	-	-	?
COc1cc(NC(N)=S)c(OC)cc1Cl	-	-	-	-	-	-
CCCC(C)C(=O)Nc1nc(C)c(-c2csc(Nc3cc(OC)ccc3OC)n2)s1 (stereo not given)	6.51µM	-	-	-	4.61µM	-
COc1ccc2cc(C(=O)C3CCCN(Cc4cccc(C)n4)C3)ccc2c1 (stereo not given)	8.2µM	-	-	-	2.6µM	-
Cc1cnc2c(N)cc(C)c(C)c2c1	?	.	.	.	-	-
Cc1cccc(Cn2cc(/C=C/[N+](=O)[O-])c3ccccc32)c1	?	?	-	-	23.1µM	-
O=C(c1ccc(Cn2c(=O)[nH]c3ccccc3c2=O)cc1)N1CCN(c2ccccn2)CC1	23.1µM	-	-	-	?	-
Cc1ccc2cc(CCNC(=O)c3ccc(S(=O)(=O)N4CCCCC4)cc3)c(=O)[nH]c2c1	23.1µM	-	-	-	?	-
CCOc1ccc(NC(=O)CN(C)C(=O)c2ccccc2SCC(=O)N2CCCC2)cc1OCC	-	-	-	-	-	-
CC(=O)c1cc(-c2ccccc2)n(CCC(=O)Nc2ccc(C(C)C)cc2)c1C	5.8µM	-	-	-	8.2µM	.
Cc1cc(C)nc(SCc2nnc(SCC(=O)Nc3nc(-c4ccccc4)cs3)n2-c2ccccc2)n1	18µM	-	-	-	?	?
CCOC(=O)c1c(NC(C)=O)c2c3c(sc2n1Cc1ccc(Cl)cc1)CCCC3	15µM	-	-	-	?	.
COc1ccc(C=C(C#N)C(=O)c2ccccc2)cc1	-	.	.	.	-	6.7µM
Cc1ccc(C)c(N2CCN(CCCNC(=O)Cn3cccc3C(=O)c3ccccc3)CC2)c1	5.2µM	-	-	-	5.2µM	-
Cc1cccn2c(=O)c(C(=O)NCCc3ccc(S(N)(=O)=O)cc3)c(O)nc12	-	-	-	-	-	.
CCOCCCNc1ncnc2c1nc1n2CCCC1	-	-	.	-	-	-
COc1ccccc1C1=NN(C(=O)c2ccccc2)C(c2ccc(Br)cc2)C1 (stereo not given)	-	-	.	-	-	-
COc1ccc(OC)c(/C=N/N=C2\SCC(=O)N2Cc2ccco2)c1	?	-	-	-	-	-
CCN1CCN(c2nc(Nc3cccc(C)c3)nc(N)c2[N+](=O)[O-])CC1	18µM	-	-	-	?	-
O=C(c1ccc2c(c1)N(Cc1ccccc1)C(=O)c1ccccc1S2(=O)=O)N1CCN(c2ccccn2)CC1	20.6µM	-	-	-	?	.
SMILES	DT40 TDP1 no CPT	VDR inh	TDP1 inh	KAT2A inh	DT40 TDP1 CPT	PLK1 PBD inh
O=C(C=Cc1ccco1)c1ccc([N+](=O)[O-])cc1	-	?	.	.	-	-
CCC1=C2CC[C@H]3C(=O)NC(=O)[C@H]3[C@H]2[C@@]2(C)C(=NCCc3c[nH]c4ccccc34)OC(=O)N2C1=O	.	.	-	.	.	.
CCOC(=O)COn1c(=O)c(-c2ccco2)[n+]([O-])c2ccccc21	-	-	-	-	-	-
Cc1ccc(S(=O)(=O)N2CCOCC2)cc1C(=O)Nc1nc2ccccc2[nH]1	?	-	-	-	-	-
O=C(CC[C@H]1O[C@@H](n2ccc(=O)[nH]c2=O)[C@H](O)[C@@H]1O)N[C@@H](Cc1ccccc1)C(=O)NCc1ccccc1	-	.	.	.	-	-
Cc1cccc(-n2nc(C(=O)c3ccco3)cc(-c3nc4ccccc4[nH]3)c2=N)c1	8.2µM	-	-	-	16.4µM	-
CCN(CC)CCC(c1ccc2c(c1)OCO2)c1c(OC)cc(OC)c2ccc(=O)oc12 (stereo not given)	18.4µM	-	.	-	13µM	-
O=C(c1ccco1)N1CCN=C1SCc1cccnc1	-	-	-	-	-	-
FC(F)(F)c1cccc(N2CCN(C(=S)NCC3CCCO3)CC2)c1 (stereo not given)	23µM	-	-	-	?	-
Cc1cc(C)c(-n2c(SCc3nc4ccccc4s3)n[nH]c2=O)c(C)c1	29µM	-	-	-	?	-
Cc1ccc(C(=O)N/C(=C\c2cccs2)C(=O)N2CCOCC2)cc1C	-	-	-	-	-	-
Cc1noc(C)c1-c1ccc2ncnc(NCc3cccc(F)c3)c2c1	.	.	-	.	.	.
Cc1cc2ccccc2n1CCNC(=O)C1CCCC1	?	-	-	-	-	-
COc1ccc(-c2cc(C(F)(F)F)nc(SCCC(=O)Nc3ccc(NC(C)=O)cc3)n2)cc1	.	-	-	-	.	.
COc1ccc(OCc2ccc(-c3nc(C#N)c(N4CCC(C(N)=O)CC4)o3)o2)cc1	?	-	-	-	?	.
COc1ccc(C(=O)/C=C/c2ccc(O)cc2)cc1	?	-	-	-	-	-
Cn1c(=O)c([N+](=O)[O-])c(NCc2ccccc2Cl)c2ccccc21	?	-	-	-	-	-
O=C(NC(O)C(=O)c1ccccc1)c1cccs1 (stereo not given)	?	-	-	-	?	-
COC(=O)c1ccc(Nc2nc(-c3ccc(C)cc3)nc3ccccc23)cc1	7.3µM	-	.	-	13µM	.
N=c1n(CC(=O)c2ccc([N+](=O)[O-])cc2)c2ccccc2n1Cc1ccccc1	5.8µM	-	-	-	7.3µM	-
COc1ccc(CCNC(=O)CSc2nnc3ccc(-c4cccnc4)nn23)cc1OC	-	-	-	-	-	-
CC(C)CC(COCc1ccc(C(F)(F)F)cc1)N1CCN(C(=O)c2ccc(C(F)(F)F)cc2)CCC1=O (stereo not given)	?	-	-	-	?	-
Fc1cccc2sc(Nc3nc4ccccc4s3)nc12	12µM	-	-	-	?	-
Cc1ccc(C(C(=O)NC2CCCCC2)N(Cc2ccccc2)C(=O)Cc2c[nH]c3ccccc23)o1 (stereo not given)	?	-	-	-	?	-
O=C(C(Cc1ccccc1)NS(=O)(=O)c1cccc2cccnc12)N1CCc2ccccc21 (stereo not given)	?	-	-	-	?	-
Cc1cccc(C)c1NC(=O)Nc1ccc(S(N)(=O)=O)cc1	-	-	-	-	-	-

Screens as filed in PubChem BioAssay.
